Test [1] concerns the target Sphingosine kinase 1 (Homo sapiens) (UniProt Q9NYA1). The conditions noted are these: at 1 µM.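 Also: mean SPHK1 inhibition value reported from the GSK PKIS kinase panel screen.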
Test [2] has as its target T1, Sphingosine kinase 2 (Homo sapiens) (UniProt Q9NRA0).
T1 sequence (whole entry): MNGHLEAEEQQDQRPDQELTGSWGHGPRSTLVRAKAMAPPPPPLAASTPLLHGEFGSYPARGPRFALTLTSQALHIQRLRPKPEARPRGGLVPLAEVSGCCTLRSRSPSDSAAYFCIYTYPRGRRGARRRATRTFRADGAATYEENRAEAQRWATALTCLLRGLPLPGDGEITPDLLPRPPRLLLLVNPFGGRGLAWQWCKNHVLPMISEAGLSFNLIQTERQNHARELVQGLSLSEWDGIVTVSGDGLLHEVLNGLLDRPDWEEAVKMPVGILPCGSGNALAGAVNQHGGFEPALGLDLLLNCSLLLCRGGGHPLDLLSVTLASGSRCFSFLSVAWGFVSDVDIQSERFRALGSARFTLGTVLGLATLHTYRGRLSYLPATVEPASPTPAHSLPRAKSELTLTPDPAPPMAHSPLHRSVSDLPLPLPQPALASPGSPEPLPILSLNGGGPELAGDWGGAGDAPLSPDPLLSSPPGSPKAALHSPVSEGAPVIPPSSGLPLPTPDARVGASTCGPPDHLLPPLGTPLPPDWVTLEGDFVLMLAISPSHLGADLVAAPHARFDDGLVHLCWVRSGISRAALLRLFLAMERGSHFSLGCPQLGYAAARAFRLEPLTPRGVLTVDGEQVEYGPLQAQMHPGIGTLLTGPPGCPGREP
The conditions noted are these: at 0.1 µM.

Test [3] addresses T1, Sphingosine kinase 2 (Homo sapiens). As to conditions: at 1 µM.
Test [4] concerns the target Casein kinase II subunit alpha (Homo sapiens) (UniProt P68400). As to conditions: at 0.1 µM.
Test [5] shares this target. As to conditions: at 1 µM.
The target in test [6] is T2, Inhibitor of nuclear factor kappa-B kinase subunit alpha (Homo sapiens) (UniProt O15111).
T2 sequence (whole entry): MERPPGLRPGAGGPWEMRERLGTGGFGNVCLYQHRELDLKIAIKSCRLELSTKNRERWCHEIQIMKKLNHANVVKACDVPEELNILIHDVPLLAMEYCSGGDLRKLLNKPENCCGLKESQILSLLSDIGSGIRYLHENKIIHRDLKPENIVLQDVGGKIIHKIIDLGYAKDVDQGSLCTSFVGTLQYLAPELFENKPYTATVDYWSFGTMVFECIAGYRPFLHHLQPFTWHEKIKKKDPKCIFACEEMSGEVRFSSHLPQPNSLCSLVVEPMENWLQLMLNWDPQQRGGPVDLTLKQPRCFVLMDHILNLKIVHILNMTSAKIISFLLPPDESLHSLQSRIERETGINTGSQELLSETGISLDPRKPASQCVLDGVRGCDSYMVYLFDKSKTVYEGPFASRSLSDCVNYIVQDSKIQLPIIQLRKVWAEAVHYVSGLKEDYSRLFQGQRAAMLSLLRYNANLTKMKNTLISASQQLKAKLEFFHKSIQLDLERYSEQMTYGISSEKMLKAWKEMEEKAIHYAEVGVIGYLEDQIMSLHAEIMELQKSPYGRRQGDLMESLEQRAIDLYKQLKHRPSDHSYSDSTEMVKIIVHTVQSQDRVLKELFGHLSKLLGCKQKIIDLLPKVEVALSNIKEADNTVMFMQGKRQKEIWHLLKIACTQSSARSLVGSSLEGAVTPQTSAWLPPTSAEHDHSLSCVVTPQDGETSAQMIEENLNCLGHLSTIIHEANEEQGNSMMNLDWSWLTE
As to conditions: at 0.1 µM.

The target of test [7] is T2, Inhibitor of nuclear factor kappa-B kinase subunit alpha (Homo sapiens). The conditions noted are these: at 1 µM.
The target in test [8] is T3, Inhibitor of nuclear factor kappa-B kinase subunit beta (Homo sapiens) (UniProt O14920).
T3 sequence (whole entry): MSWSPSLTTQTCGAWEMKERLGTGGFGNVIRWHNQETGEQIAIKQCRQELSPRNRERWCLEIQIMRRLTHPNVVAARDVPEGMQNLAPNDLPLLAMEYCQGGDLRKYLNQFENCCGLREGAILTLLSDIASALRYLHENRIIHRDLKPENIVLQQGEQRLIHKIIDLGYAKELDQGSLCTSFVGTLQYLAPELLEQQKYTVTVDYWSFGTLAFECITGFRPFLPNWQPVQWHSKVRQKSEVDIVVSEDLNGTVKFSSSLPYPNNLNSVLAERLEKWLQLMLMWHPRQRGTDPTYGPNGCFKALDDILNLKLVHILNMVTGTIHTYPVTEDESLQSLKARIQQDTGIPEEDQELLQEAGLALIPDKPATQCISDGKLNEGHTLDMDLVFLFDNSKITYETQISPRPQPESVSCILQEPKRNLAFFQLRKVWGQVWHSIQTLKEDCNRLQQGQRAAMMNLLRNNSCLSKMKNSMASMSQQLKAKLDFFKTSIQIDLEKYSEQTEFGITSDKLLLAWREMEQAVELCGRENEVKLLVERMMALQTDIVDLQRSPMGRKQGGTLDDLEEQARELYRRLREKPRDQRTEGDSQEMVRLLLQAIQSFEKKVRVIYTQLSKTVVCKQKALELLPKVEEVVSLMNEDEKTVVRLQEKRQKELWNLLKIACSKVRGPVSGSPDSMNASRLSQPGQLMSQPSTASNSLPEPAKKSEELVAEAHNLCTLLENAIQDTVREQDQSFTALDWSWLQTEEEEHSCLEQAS
As to conditions: at 0.1 µM.

Test [9] addresses T3, Inhibitor of nuclear factor kappa-B kinase subunit beta (Homo sapiens). The conditions noted are these: at 1 µM.
The target in test [10] is T4, Inhibitor of nuclear factor kappa-B kinase subunit epsilon (Homo sapiens) (UniProt Q14164).
T4 sequence (whole entry): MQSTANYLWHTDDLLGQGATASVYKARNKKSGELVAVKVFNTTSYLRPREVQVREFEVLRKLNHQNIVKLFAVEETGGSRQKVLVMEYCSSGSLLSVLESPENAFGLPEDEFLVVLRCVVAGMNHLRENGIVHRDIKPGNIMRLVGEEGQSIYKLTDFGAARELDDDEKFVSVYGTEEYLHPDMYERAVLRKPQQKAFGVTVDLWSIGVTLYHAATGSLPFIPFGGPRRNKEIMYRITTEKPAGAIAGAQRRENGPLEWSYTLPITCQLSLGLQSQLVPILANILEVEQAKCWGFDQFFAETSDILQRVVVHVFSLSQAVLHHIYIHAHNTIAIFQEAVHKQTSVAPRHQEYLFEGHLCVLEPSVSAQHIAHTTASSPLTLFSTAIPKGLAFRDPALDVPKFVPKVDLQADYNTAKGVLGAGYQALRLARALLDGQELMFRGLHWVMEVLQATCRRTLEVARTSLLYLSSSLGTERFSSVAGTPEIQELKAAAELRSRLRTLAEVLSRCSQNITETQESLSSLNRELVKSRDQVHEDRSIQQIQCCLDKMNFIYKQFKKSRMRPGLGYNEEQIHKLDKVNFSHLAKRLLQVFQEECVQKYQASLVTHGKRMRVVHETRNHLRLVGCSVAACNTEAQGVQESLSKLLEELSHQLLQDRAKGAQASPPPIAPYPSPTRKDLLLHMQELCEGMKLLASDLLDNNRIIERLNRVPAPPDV
As to conditions: at 0.1 µM.

In test [11] the target is T4, Inhibitor of nuclear factor kappa-B kinase subunit epsilon (Homo sapiens). The conditions noted are these: at 1 µM.
In test [12] the target is T5, Serine/threonine-protein kinase Nek1 (Homo sapiens) (UniProt Q96PY6).
T5 sequence (whole entry): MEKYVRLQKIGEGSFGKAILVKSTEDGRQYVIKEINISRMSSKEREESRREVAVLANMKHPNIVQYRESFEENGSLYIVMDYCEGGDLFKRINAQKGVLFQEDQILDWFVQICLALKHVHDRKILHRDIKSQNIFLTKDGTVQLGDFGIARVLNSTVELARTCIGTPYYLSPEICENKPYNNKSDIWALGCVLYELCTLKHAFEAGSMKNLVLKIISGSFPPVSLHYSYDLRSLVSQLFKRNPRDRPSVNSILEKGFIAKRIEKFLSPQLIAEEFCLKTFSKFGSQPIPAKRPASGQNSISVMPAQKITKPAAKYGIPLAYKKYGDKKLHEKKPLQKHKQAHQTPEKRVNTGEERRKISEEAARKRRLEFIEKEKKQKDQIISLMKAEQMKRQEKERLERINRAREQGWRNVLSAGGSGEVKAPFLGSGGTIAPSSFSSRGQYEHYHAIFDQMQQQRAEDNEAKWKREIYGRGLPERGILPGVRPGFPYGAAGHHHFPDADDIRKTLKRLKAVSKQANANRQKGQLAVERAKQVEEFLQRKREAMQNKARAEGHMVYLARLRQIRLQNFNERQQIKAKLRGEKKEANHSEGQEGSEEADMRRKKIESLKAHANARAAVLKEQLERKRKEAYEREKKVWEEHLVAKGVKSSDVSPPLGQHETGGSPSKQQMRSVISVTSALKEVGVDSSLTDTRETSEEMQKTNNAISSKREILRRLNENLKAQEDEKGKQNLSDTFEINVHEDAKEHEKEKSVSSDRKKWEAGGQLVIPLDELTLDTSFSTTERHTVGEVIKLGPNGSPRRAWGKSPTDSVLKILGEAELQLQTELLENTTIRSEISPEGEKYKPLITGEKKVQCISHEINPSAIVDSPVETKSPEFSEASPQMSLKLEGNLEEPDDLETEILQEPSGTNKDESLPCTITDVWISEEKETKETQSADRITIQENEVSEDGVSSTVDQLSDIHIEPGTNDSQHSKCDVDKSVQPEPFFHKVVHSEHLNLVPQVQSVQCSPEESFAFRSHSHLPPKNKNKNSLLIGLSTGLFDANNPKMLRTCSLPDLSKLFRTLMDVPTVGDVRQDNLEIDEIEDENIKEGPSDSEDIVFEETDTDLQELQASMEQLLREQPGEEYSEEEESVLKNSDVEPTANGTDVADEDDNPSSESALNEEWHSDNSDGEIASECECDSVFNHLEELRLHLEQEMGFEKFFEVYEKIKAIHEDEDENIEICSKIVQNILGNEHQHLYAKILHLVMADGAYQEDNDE
The conditions noted are these: at 0.1 µM.

The target in test [13] is T5, Serine/threonine-protein kinase Nek1 (Homo sapiens). As to conditions: at 1 µM.
Test [14] has as its target T6, Serine/threonine-protein kinase Nek2 (Homo sapiens) (UniProt P51955).
T6 sequence (whole entry): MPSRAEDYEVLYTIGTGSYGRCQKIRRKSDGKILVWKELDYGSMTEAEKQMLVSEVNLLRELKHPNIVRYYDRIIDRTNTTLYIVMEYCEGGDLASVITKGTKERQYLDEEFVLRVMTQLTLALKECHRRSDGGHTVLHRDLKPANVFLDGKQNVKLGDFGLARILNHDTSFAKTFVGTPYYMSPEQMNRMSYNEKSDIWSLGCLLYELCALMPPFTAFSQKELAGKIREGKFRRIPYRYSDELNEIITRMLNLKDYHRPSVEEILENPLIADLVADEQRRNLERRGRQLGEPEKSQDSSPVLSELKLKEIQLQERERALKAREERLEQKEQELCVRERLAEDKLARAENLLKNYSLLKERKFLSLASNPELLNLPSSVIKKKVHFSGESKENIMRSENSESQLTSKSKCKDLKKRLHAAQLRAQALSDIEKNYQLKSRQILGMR
The conditions noted are these: at 0.1 µM.

Test [15] concerns the target T6, Serine/threonine-protein kinase Nek2 (Homo sapiens). The conditions noted are these: at 1 µM.
In test [16] the target is Serine/threonine-protein kinase Nek6 (Homo sapiens) (UniProt Q9HC98). As to conditions: at 0.1 µM.
Serine/threonine-protein kinase Nek6 (Homo sapiens), sequence (Q9HC98 whole entry): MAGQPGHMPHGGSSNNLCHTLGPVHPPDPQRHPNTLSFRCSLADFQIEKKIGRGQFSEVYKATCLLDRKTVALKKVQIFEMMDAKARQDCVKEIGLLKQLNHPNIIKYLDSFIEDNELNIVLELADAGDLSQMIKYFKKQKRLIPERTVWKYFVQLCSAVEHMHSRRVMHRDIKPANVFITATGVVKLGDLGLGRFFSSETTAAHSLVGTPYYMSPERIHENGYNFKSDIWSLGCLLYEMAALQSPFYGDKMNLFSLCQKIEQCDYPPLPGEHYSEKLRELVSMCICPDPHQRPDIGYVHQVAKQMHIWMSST
For test [17] the target is unchanged. As to conditions: at 1 µM.
Test [18] addresses Serine/threonine-protein kinase Nek7 (Homo sapiens) (UniProt Q8TDX7). As to conditions: at 0.1 µM.
For test [19] the target is unchanged. As to conditions: at 1 µM.
Test [20] concerns the target T7, Serine/threonine-protein kinase Nek9 (Homo sapiens) (UniProt Q8TD19).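 Also: reported value is the mean percent inhibition of NEK9.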
T7 sequence (whole entry): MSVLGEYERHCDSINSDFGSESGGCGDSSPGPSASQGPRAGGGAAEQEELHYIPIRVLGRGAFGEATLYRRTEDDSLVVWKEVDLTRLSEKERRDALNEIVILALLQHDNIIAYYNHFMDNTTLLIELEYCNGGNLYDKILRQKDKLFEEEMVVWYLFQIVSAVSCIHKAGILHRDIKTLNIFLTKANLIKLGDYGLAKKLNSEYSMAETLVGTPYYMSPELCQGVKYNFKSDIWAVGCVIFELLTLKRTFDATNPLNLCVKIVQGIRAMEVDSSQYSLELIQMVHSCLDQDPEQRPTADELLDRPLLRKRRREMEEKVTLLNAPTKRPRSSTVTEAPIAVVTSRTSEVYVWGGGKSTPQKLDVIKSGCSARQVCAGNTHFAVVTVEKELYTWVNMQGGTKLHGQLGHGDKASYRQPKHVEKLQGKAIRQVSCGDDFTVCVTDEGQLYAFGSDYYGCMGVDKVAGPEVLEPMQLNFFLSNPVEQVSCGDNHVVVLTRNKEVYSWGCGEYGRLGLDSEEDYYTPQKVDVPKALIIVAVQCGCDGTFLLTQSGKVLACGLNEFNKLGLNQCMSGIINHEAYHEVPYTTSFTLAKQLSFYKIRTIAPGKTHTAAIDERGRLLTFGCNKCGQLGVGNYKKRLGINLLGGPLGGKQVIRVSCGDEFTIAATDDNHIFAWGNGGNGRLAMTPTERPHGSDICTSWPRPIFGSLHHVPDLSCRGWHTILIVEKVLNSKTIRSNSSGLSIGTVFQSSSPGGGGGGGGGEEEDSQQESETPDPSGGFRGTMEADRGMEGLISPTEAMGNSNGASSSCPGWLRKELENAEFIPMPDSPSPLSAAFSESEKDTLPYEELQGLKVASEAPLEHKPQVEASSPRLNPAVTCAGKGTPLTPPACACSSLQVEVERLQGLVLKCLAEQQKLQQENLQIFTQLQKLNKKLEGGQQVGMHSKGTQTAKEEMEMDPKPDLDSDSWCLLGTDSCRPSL
The conditions noted are these: at 0.1 µM.

Casein kinase II subunit alpha (Homo sapiens), sequence (P68400 whole entry, looked up): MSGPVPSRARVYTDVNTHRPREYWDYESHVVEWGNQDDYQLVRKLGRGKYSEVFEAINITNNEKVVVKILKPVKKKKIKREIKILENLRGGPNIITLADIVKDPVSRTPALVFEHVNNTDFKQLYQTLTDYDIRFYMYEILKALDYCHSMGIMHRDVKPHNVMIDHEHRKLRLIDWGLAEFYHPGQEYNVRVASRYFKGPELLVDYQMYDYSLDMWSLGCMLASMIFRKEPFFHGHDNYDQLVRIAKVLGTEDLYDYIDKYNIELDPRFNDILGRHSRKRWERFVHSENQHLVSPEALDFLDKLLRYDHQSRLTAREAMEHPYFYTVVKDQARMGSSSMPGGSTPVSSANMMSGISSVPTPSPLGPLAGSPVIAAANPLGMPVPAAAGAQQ
Serine/threonine-protein kinase Nek7 (Homo sapiens), sequence (Q8TDX7 whole entry, looked up): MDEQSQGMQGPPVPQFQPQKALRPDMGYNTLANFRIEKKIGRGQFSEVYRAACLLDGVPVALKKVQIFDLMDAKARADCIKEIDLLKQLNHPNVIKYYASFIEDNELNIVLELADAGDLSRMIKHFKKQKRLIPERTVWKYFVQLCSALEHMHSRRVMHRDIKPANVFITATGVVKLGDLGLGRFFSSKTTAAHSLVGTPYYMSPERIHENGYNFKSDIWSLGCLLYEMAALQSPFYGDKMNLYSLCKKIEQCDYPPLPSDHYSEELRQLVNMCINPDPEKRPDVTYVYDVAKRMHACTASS
Sphingosine kinase 1 (Homo sapiens), sequence (Q9NYA1 whole entry): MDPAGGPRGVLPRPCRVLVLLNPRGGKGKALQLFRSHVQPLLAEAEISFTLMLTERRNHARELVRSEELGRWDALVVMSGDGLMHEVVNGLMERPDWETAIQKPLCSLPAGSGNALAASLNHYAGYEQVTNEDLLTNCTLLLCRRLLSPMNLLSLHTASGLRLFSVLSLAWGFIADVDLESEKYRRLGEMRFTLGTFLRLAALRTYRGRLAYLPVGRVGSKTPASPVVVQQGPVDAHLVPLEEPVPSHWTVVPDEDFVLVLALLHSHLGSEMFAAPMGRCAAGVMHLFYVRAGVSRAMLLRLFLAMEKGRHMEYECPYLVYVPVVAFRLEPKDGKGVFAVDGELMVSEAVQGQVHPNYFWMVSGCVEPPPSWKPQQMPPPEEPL

With `COc1ccc(-c2oc3ncnc(N)c3c2-c2ccc(NC(=O)Nc3cc(C(F)(F)F)ccc3F)cc2)cc1`, the inhibition in [1] is -0.9%; in test [2], 0.08%; in [3], 0.05%; in [4], 6.63%; in test [5] it was 16.7%; in [6] it was 1.18%. Besides, the inhibition in test [7] was 2.5%; in test [8], 7.03%; in test [9], 5.27%; in test [10], 8.13%; in test [11], 9.69%; in [12], 5.73%. The inhibition in test [13] came to 16.9%; in test [14], 5.08%; in test [15], 7.47%; in [16], 2.43%; in test [17] it was 3.73%; in test [18], 3.58%. Further, the inhibition in [19] is -1.9%; in test [20] it was 6.04%.

Source of the values: ChEMBL document CHEMBL1961873, “Compounds: GSK PKIS; Assays: Nanosyn kinase panel” (2012).
